Experiment [1] has as its target Cytochrome P450 3A4 (Homo sapiens) (UniProt P08684). The experiment can be described thus: qHTS Assay for Inhibitors and Substrates of Cytochrome P450 3A4 (AID 884). Also: nearly all actives have a fitted effect of over 50% in size. Also: potency is read from the fitted curve at half-maximal effect. As to activity change, negative = inhibition: % is scaled to controls: 0 for no effect and ±100 for the full control effect. Summed up: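 Luminescent readout of luciferin produced by CYP3A4 (20 nM) dealkylation of Luciferin-PPXE, 25 uM (its KM). NADPH-driven reaction ran 60 min at RT after 10 min compound preincubation; data scaled to 57 uM ketoconazole as 100% inhibition.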

Experiment [2] is described as follows: Confirmation and Secondary Assay for Modulators of Hemoglobin Beta Chain Splicing at IVS2 654 locus (AID 910).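 Also: HeLa cells stably carrying EGFP split by mutant beta-globin IVS2-654 intron; % of control where 0% means no effect.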 The procedure, abridged:
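HeLa cells stably expressing EGFP interrupted by β-globin IVS2-654 intron, seeded overnight in Opti-MEM/2% FCS, then treated 2 days at 37 °C. Restored splicing read as total peak GFP intensity per well by laser scanning cytometry (488 nm excitation, 500–520 nm emission); 500 nM antisense PNA as control.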

Experiment [3] can be described thus: Confirmation and Secondary Assay for Modulators of Hemoglobin Beta Chain Splicing at IVS2 705 locus (AID 930).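 Also: HeLa cells stably expressing the EGFP-705 splicing reporter; GFP fluorescence per well restored by corrected splicing of the IVS2-705 intron in EGFP; % of control where 0% means no effect.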 The procedure, abridged:
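HeLa cells stably carrying EGFP interrupted by mutant beta-globin intron 2 (IVS2-705) treated 2 days at 37C with compound; 500 nM antisense PNA as control. Correct splicing read as total peak GFP intensity per well by laser-scanning cytometry.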

Experiment [4] can be described thus: qHTS Assay for Lipid Storage Modulators (AID 1519; calls by dose curve; as to activity change, negative = inhibition: % is scaled to controls: 0 for no effect and ±100 for the full control effect). The following applies: Drosophila S3 cells, BODIPY lipid droplet/cell ratio, laser cytometry, cells loaded with oleic acid; for activity change, negative = inhibition: at 57.5 µM (top of the series). Summed up:
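Cells seeded at 5,000 per well were treated with compounds over a concentration series and loaded with oleic acid (400 uM, as added). Lipid droplet fluorescence (488 nm excitation, 500-530 nm channel) was read by laser-scanning cytometry and normalized to 20 uM Triacsin C.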

For experiment [5], the target named is Ubiquitin carboxyl-terminal hydrolase 1 (Homo sapiens) (UniProt O94782). The experiment can be described thus: Inhibitors of USP1/UAF1: Pilot qHTS (AID 504865).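 Also: rhodamine fluorescence freed from ubiquitin-rhodamine substrate followed over time; top concentration of the series differs between compounds; % is scaled to controls: 0 for no effect and ±100 for the full control effect; nearly all actives have a fitted effect of over 35% in size.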 The procedure, abridged: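 USP1/UAF1 complex (1nM) preincubated with compound 15 min at room temperature, then Ub-Rho substrate (150nM final) added. Fluorescence read kinetically at 480/540 nm, 6 reads every 60 seconds. Buffer: 50mM HEPES pH 7.8, 0.5mM EDTA, 0.1 mg/ml BSA, 1mM TCEP, 0.01% Tween-20.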
Ubiquitin carboxyl-terminal hydrolase 1 (Homo sapiens), sequence (O94782 whole entry, looked up): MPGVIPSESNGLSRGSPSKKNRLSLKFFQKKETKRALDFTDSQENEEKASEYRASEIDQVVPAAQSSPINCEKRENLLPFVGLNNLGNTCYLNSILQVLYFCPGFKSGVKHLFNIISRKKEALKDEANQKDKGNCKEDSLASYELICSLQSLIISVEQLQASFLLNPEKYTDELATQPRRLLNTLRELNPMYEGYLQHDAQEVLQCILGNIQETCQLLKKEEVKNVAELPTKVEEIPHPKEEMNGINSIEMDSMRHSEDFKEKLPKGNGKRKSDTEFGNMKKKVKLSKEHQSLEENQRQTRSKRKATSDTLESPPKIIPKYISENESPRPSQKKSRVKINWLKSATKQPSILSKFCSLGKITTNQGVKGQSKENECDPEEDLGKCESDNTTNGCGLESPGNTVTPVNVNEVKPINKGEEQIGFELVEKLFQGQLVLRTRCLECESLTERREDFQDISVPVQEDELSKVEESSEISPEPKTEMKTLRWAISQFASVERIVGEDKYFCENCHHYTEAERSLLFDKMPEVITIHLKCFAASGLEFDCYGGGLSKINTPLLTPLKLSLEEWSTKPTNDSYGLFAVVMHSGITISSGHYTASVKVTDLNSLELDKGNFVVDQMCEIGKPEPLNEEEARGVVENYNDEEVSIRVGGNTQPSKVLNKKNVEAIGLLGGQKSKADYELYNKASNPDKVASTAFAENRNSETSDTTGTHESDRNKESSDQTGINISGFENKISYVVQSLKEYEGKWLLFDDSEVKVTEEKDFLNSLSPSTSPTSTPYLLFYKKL

[6] abbreviates: measured here: cell count channel max response.
Setting [7] is: measured here: lipid channel max response.

Records with an inconclusive call do not appear. Calls of active or inactive are those of the source. Unless noted, calls follow the shape of the dose curve; as a rule, active = well fitted curve in the direction sought with a large enough effect; inconclusive = small, poorly fitted or top-dose-only effect, or another doubt; inactive = no such curve, though single readings can be large; an effect the other way counts as inactive or inconclusive.

Cytochrome P450 3A4 (Homo sapiens), sequence (P08684 whole entry, looked up): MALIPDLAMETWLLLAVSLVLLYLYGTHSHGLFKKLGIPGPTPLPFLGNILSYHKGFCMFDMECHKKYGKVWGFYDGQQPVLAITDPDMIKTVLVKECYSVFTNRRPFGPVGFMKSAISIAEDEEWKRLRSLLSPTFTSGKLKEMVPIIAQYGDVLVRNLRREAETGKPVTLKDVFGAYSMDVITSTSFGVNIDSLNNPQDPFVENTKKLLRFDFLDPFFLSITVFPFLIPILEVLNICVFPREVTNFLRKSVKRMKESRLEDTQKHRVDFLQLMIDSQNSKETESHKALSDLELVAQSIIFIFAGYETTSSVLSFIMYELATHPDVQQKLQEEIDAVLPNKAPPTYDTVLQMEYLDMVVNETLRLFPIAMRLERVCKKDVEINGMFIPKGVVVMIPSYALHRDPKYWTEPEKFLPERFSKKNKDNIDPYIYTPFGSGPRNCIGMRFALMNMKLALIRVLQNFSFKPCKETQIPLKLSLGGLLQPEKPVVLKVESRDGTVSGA

On to `C=C(C)C1COc2cc3oc(=O)ccc3cc2O1` (stereo unspecified), for which the Potency result in experiment [1], in experiment [2], in experiment [3] and in experiment [5] was “inactive” throughout. Further, the activity change, negative = inhibition in experiment [4] was 14.3% (inactive). Moreover, the max response in experiment [4] (setting [6]) is 12.5%; in experiment [4] (setting [7]), 28.8%.

In the case of `CCOc1ccc(C(=O)c2ccc(OC)c(O)c2O)cc1`, the Potency entry in experiment [1], in experiment [2], in experiment [3] and in experiment [5] was “inactive” in each case. Also, the activity change, negative = inhibition in experiment [4] is 7.45% (inactive). The max response in experiment [4] (setting [6]) worked out at 6.67%; in experiment [4] (setting [7]) it was 16.2%.

On to `COc1ccc2c(c1OC)OCC(c1ccc(OC)c(OC)c1OC)C2` (stereo unspecified), for which the Potency result in experiment [1], in experiment [2], in experiment [3] and in experiment [5] was “inactive” in each case. The activity change, negative = inhibition in experiment [4] was 9.26% (inactive). The values for the max response in experiment [4] (setting [6]) and in experiment [4] (setting [7]) were 12.7% and 23.2%, respectively.

For `COc1ccccc1/C=C\C(=O)O`, the Potency entry in experiment [1], in experiment [2], in experiment [3] and in experiment [5] was “inactive” each time. Also, the activity change, negative = inhibition in experiment [4] was -2.1% (inactive). Besides, the max response in experiment [4] (setting [6]) and in experiment [4] (setting [7]) was 4.2% each time.

For the compound `NCCC(O)C(=O)NC1C[C@@H](N)[C@H](O[C@@H]2OC(CN)C(O)C(O)C2O)C(O)[C@H]1O[C@H]1OC(CO)C(O)C(N)C1O` (stereo partly specified), the Potency entry in experiment [1], in experiment [2], in experiment [3] and in experiment [5] was “inactive” throughout. Also, in experiment [4], the activity change, negative = inhibition is 7.58% (inactive). Besides, the max response in experiment [4] (setting [6]) was 23.7%; in experiment [4] (setting [7]) it was 35.1%.

For the compound `O=c1cc(-c2ccccc2O)oc2cc(O)ccc12`, the Potency entry in experiment [1], in experiment [2], in experiment [3] and in experiment [5] was “inactive” in each case. Besides, in experiment [4], the activity change, negative = inhibition is 8.08% (inactive). For the same compound, the max response in experiment [4] (setting [6]) was found to be 28.6%; in experiment [4] (setting [7]) it was 40%.

Consider `CC1=C2C(O)C(=O)OC3CC4C(C)(C)C(=O)C=C[C@]4(C)C(CC1)[C@@]23C` (stereo partly specified), for which the Potency entry in experiment [1], in experiment [2], in experiment [3] and in experiment [5] was “inactive” each time. In addition, the activity change, negative = inhibition in experiment [4] was 3.51% (inactive). Further, the results for the max response in experiment [4] (setting [6]) and in experiment [4] (setting [7]) were 17.8% and 24.5%, respectively.

For `C=C1C2CC[C@@]3(C)C(c4ccoc4)OC(=O)C[C@@]13OC1CC(=O)C(C)(C)C(C(O)C(=O)OC)[C@]12C` (stereo partly specified), the Potency in experiment [1] was 2.51 µM (active). In addition, the Potency entry in experiment [2], in experiment [3] and in experiment [5] was “inactive” each time. For the same compound, the activity change, negative = inhibition in experiment [4] is -0.848% (inactive). Also, the max response in experiment [4] (setting [6]) came out at 11.1%; in experiment [4] (setting [7]), 18.5%.

`CC(C)CCCC(C)C1CCC2C3CC(=O)[C@H]4CC(O)CC[C@]4(C)C3CC[C@@]12C` (stereo partly specified): the Potency entry in experiment [1], in experiment [2], in experiment [3] and in experiment [5] was “inactive” each time. The activity change, negative = inhibition in experiment [4] was -8.35% (inactive). The max response in experiment [4] (setting [6]) was -5.43%; in experiment [4] (setting [7]) it was -14%.

For the compound `O=c1oc2ccccc2cc1O`, the Potency result in experiment [1], in experiment [2], in experiment [3] and in experiment [5] was “inactive” each time. Also, the activity change, negative = inhibition in experiment [4] was 6.16% (inactive). The figures for the max response in experiment [4] (setting [6]) and in experiment [4] (setting [7]) were 4.09% and 13.1%, respectively.

For `CC(=O)OC1CCC2(O)CC1(C)CCC1C2CC1(C)C` (stereo unspecified), the Potency entry in experiment [1], in experiment [2], in experiment [3] and in experiment [5] was “inactive” throughout. Also, the activity change, negative = inhibition in experiment [4] is 0.291% (inactive). The max response was 16.4% in experiment [4] (setting [6]) and 18.1% in experiment [4] (setting [7]).

Turning to `CC1CCC(C(C)C)[C@H](O)C1` (stereo partly specified), the Potency result in experiment [1], in experiment [2], in experiment [3] and in experiment [5] was “inactive” each time. Also, the activity change, negative = inhibition in experiment [4] was 8.01% (inactive). Moreover, the results for the max response in experiment [4] (setting [6]) and in experiment [4] (setting [7]) were -2.41% and -1.46%, respectively.

For `OCC(O)C(O)[C@H](O[C@H]1OC(CO)C(O)C(O)C1O)[C@H](O)CO` (stereo partly specified), the Potency entry in experiment [1], in experiment [2], in experiment [3] and in experiment [5] was “inactive” throughout. The activity change, negative = inhibition in experiment [4] is 3.91% (inactive). Also, the max response in experiment [4] (setting [6]) amounted to 11.8%; in experiment [4] (setting [7]), 16%.

Regarding `CC1CCC(C(C)C)[C@H](OC(=O)c2ccccc2)C1` (stereo partly specified), the Potency entry in experiment [1], in experiment [2], in experiment [3] and in experiment [5] was “inactive” in each case. For the same compound, the activity change, negative = inhibition in experiment [4] was 5.46% (inactive). Moreover, the max response in experiment [4] (setting [6]) was found to be 10.9%; in experiment [4] (setting [7]), 15.1%.

For the compound `CCC(C(N)=O)c1ccccc1` (stereo unspecified), the Potency entry in experiment [1], in experiment [2], in experiment [3] and in experiment [5] was “inactive” each time. Moreover, the activity change, negative = inhibition in experiment [4] is 9.01% (inactive). For the same compound, the max response stood at 9.46% in experiment [4] (setting [6]) and 21.9% in experiment [4] (setting [7]).

`CC(C)c1c(O)c(-c2cc3c(c(C(C)C)c2O)CCC2C(C)(C)CCC[C@@]32C)cc2c1CCC1C(C)(C)CCC[C@@]21C` (stereo partly specified): the Potency entry in experiment [1], in experiment [2], in experiment [3] and in experiment [5] was “inactive” each time. The activity change, negative = inhibition in experiment [4] was 8.62% (inactive). Moreover, the max response was 4.25% in experiment [4] (setting [6]) and 16.8% in experiment [4] (setting [7]).

Take `Nc1ncnc2c1nc(Br)n2C1CC(O)C(CO)O1` (stereo unspecified): the Potency entry in experiment [1], in experiment [2], in experiment [3] and in experiment [5] was “inactive” throughout. Also, in experiment [4], the activity change, negative = inhibition was 2.34% (inactive). Further, the max response in experiment [4] (setting [6]) came out at 9.06%; in experiment [4] (setting [7]), 11.8%.

In the case of `O=c1[nH]c(=O)n(C2CC(O)C(CO)O2)cc1C(F)(F)F` (stereo unspecified), the Potency result in experiment [1], in experiment [2], in experiment [3] and in experiment [5] was “inactive” each time. The activity change, negative = inhibition in experiment [4] is 3.87% (inactive). The max response is -2.79% in experiment [4] (setting [6]) and 3.03% in experiment [4] (setting [7]).

For the origin of these results see PubChem BioAssay (NCATS).
